This is part of a sample that, as a whole, favours compounds with a hit. Of some 83,000 tested, about 20% had one in any assay.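 Cell lines were cultured in 96-well plates, exposed to a single compound concentration, and assessed for percent growth 48 hours later.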 Values without a mark were called inactive. Calls of active or inactive are those of the source. Rule for the calls: active = growth percent below 10; inactive = the rest.
Legend:
Experiment in all cases: NCI-60 one-dose screen, 48 h (100 = growth as untreated, 0 = no growth, -100 = all killed)
Details in all cases: 10 µM
[1] = system: T-47D breast
[2] = system: BT-549 breast
[3] = system: MDA-MB-435 melanoma
[4] = system: SW-620 colon
[5] = system: MCF7 breast
[6] = system: HCT-116 colon
[7] = system: HCC-2998 colon
[8] = system: KM12 colon
[9] = system: MDA-MB-468 breast

Cc1ccc(/C=C/C(=O)c2ccc(NC(=O)CSc3nnc(-c4c[nH]c5ccccc45)n3-c3ccccc3)cc2)c(C)c1
growth [1]: 36.9%
growth [2]: 52.8%
growth [3]: 49.5%
growth [4]: 33.2%
growth [5]: 3.33% (active)
growth [6]: -4.32% (active)
growth [7]: 74.1%
growth [8]: 66.6%
growth [9]: 22%

Cc1nn(-c2ccccc2)c2ncn(CC(=O)N/N=C/c3c[nH]c4ccccc34)c(=O)c12
growth [1]: 83.2%
growth [2]: 99.4%
growth [3]: 94.9%
growth [4]: 95.4%
growth [5]: 68.7%
growth [6]: 82.5%
growth [7]: 114%
growth [8]: 92.4%
growth [9]: 102%

CCC(C)S(=O)(=O)c1oc(-c2ccc(C)cc2)nc1S(=O)(=O)c1ccccc1 (stereo unspecified)
growth [1]: -73.5% (active)
growth [2]: -13.3% (active)
growth [3]: -98.2% (active)
growth [4]: -38.6% (active)
growth [5]: -56.5% (active)
growth [6]: -6.96% (active)
growth [7]: -84.6% (active)
growth [8]: -65% (active)
growth [9]: -93.4% (active)

CCN1CCN(c2ccc(NC(=O)Nc3ccc(-c4cc(C(=O)NC)c5ncccc5n4)cc3)cc2C(F)(F)F)CC1
growth [1]: 49.4%
growth [2]: -96% (active)
growth [3]: -100% (active)
growth [4]: -100% (active)
growth [5]: -83.1% (active)
growth [6]: -100% (active)
growth [7]: -100% (active)
growth [8]: -98.8% (active)
growth [9]: -96.4% (active)

Cc1ccc([N+](=O)[O-])c(C(=O)Nc2ccc(-c3ccc4c(c3)NC(=O)/C4=C\c3ccc[nH]3)cc2)c1
growth [1]: -15.7% (active)
growth [2]: 97.5%
growth [3]: 32%
growth [4]: -51.2% (active)
growth [5]: -47.7% (active)
growth [6]: 55.9%
growth [7]: 47.6%
growth [8]: -10.9% (active)
growth [9]: -28.9% (active)

COc1ccc2nc(Cl)c(-c3cc(-c4ccccc4)nc(=S)[nH]3)cc2c1
growth [1]: 76.4%
growth [2]: 14.7%
growth [3]: -27.6% (active)
growth [4]: 78.9%
growth [5]: 65%
growth [6]: 66.4%
growth [7]: 97.3%
growth [8]: 76.8%
growth [9]: 76%

CN(C(=O)c1ccc(C(C)(C)C)cc1)c1sc2c(c1C#N)CCC(=O)C2
growth [1]: -40.3% (active)
growth [2]: -27.7% (active)
growth [3]: 14.7%
growth [4]: -42.3% (active)
growth [5]: 25.7%
growth [6]: -9.14% (active)
growth [7]: -4.22% (active)
growth [8]: -6.74% (active)
growth [9]: -41.4% (active)

CC(C)C1=C[C@@]23CC[C@@H]4[C@](C)(CCC[C@]4(C)C(=O)NCc4ccccc4)[C@H]2C[C@@H]1[C@H]1C(=O)CCC(=O)[C@H]13
growth [1]: 51.8%
growth [2]: 68.7%
growth [3]: 86%
growth [4]: 85.4%
growth [5]: 42.7%
growth [6]: 60.4%
growth [7]: 90%
growth [8]: 84.6%
growth [9]: 70.1%

COc1ccc(C2NC(=S)NC(C)=C2C(=O)OC(C)C)cc1OC (stereo unspecified)
growth [1]: 91.1%
growth [2]: 103%
growth [3]: 104%
growth [4]: 103%
growth [5]: 108%
growth [6]: 99.3%
growth [7]: 114%
growth [8]: 103%
growth [9]: 98.9%

O=C(NC(=S)N1CCN(c2ncnc3c2cnn3-c2ccccc2)CC1)c1ccc(Cl)cc1
growth [1]: 57.2%
growth [2]: 63.5%
growth [3]: 89.2%
growth [4]: 68.9%
growth [5]: 38.9%
growth [6]: 41.9%
growth [7]: 82.6%
growth [8]: 87.3%
growth [9]: 64.6%

O=C(CSc1ccc(-c2ccc(Cl)cc2)nn1)Nc1ccc(Cl)c(C(F)(F)F)c1
growth [1]: 58.3%
growth [2]: 74.6%
growth [3]: 0.967% (active)
growth [4]: 36%
growth [5]: 31.5%
growth [6]: 50.7%
growth [7]: 69.5%
growth [8]: 43.3%
growth [9]: 16.5%

Cc1ccc(-c2cc(C(=O)N=Nc3c(O)[nH]c4ccccc34)c3ccccc3n2)cc1
growth [1]: 43.8%
growth [2]: 34.5%
growth [3]: 5.71% (active)
growth [4]: 8.14% (active)
growth [5]: 6.61% (active)
growth [6]: -15.8% (active)
growth [7]: 48.4%
growth [8]: 23.9%
growth [9]: 26.3%

CCOP(=O)(OCC)O[C@H]1CC[C@]2(C)[C@H]3CC[C@@H]4[C@@H]([C@](C)(O)CCC=C(C)C)CC[C@@]4(C)[C@]3(C)CC[C@H]2C1(C)C
growth [1]: 9.26% (active)
growth [2]: -14.5% (active)
growth [3]: 29.9%
growth [4]: 14.9%
growth [5]: -0.325% (active)
growth [6]: 9.92% (active)
growth [7]: 36%
growth [8]: 21.1%
growth [9]: -23.3% (active)

OCCCNc1oc(-c2ccccc2)nc1[P+](c1ccccc1)(c1ccccc1)c1ccccc1
growth [1]: 7.19% (active)
growth [2]: -40.5% (active)
growth [3]: 6.46% (active)
growth [4]: 11.5%
growth [5]: 0.534% (active)
growth [6]: 7.82% (active)
growth [7]: 2.5% (active)
growth [8]: -45.9% (active)
growth [9]: -41.3% (active)

COc1ccc2nc(Nc3cccc(NC(=O)c4ccc(CN5CCN(C)CC5)c(C(F)(F)F)c4)c3)ccc2c1
growth [1]: -25.9% (active)
growth [2]: -45.8% (active)
growth [3]: -96% (active)
growth [4]: -89.7% (active)
growth [5]: -97.1% (active)
growth [6]: -15.3% (active)
growth [7]: -99.4% (active)
growth [8]: -68.1% (active)
growth [9]: -97.1% (active)

Cc1ccc2nc(-c3ccc(-c4nnc(SCC(=O)Nc5ccc(Cl)cc5)o4)cc3)[nH]c2c1
growth [1]: 65.1%
growth [2]: 65.9%
growth [3]: 49.1%
growth [4]: 3.49% (active)
growth [5]: -16.1% (active)
growth [6]: 9.37% (active)
growth [7]: 67.5%
growth [8]: 50.8%
growth [9]: 46.8%

O=C1Nc2cc(Cl)ccc2/C1=C/c1ccc(OCc2ccc(Br)cc2F)cc1
growth [1]: -48.4% (active)
growth [2]: -18.7% (active)
growth [3]: -27.5% (active)
growth [4]: -56% (active)
growth [5]: 6.09% (active)
growth [6]: -73% (active)
growth [7]: 19.5%
growth [8]: -7.72% (active)
growth [9]: -70.1% (active)

CCN1CCN(c2ccc(NC(=O)Nc3ccc4c(c3F)CCN4c3ccnc(C(=O)NC)c3)cc2C(F)(F)F)CC1
growth [1]: 105%
growth [2]: -39.7% (active)
growth [3]: -92.7% (active)
growth [4]: -76.9% (active)
growth [5]: -77.9% (active)
growth [6]: -96.5% (active)
growth [7]: 120%
growth [8]: -83.3% (active)
growth [9]: 98.9%

COc1ccc(/C=C/C(=O)c2ccc(N3CCN(C)CC3)cc2)c(C(F)(F)F)c1
growth [1]: 39.7%
growth [2]: 40.7%
growth [3]: -54.9% (active)
growth [4]: -80% (active)
growth [5]: -54.1% (active)
growth [6]: 11.4%
growth [7]: -49.4% (active)
growth [8]: 8.95% (active)
growth [9]: -10.7% (active)

C#Cc1ccc(S(=O)(=O)Nc2cccc(-c3csc(NC(C)=O)n3)c2)cc1
growth [1]: 42.8%
growth [2]: 55.7%
growth [3]: 51.5%
growth [4]: 95.2%
growth [5]: 64.5%
growth [6]: 77.9%
growth [7]: 91.3%
growth [8]: 69.4%
growth [9]: 37.9%

Cc1nc(Nc2nc(C)c3ccc(OCCN4CCOCC4)cc3n2)[nH]c(=O)c1C
growth [1]: -10.5% (active)
growth [2]: -74.2% (active)
growth [3]: -50.8% (active)
growth [4]: 8.56% (active)
growth [5]: 0.281% (active)
growth [6]: 6.7% (active)
growth [7]: -72.8% (active)
growth [8]: 6.49% (active)
growth [9]: -72.8% (active)

C=C1CCC2C3(C)COC(c4ccccc4F)OC3CCC2(C)C1C/C=C1/C(=O)OCC1O (stereo unspecified)
growth [1]: -50.4% (active)
growth [2]: -82.1% (active)
growth [3]: 4.59% (active)
growth [4]: -68.5% (active)
growth [5]: -26.5% (active)
growth [6]: -67.8% (active)
growth [7]: -73.5% (active)
growth [8]: -82.3% (active)
growth [9]: -22.6% (active)

N#Cc1c(NC(=O)c2ccc(C(F)(F)F)cc2C(F)(F)F)sc2c1CCC(=O)C2
growth [1]: -22.7% (active)
growth [2]: -65.3% (active)
growth [3]: -53.6% (active)
growth [4]: -43.7% (active)
growth [5]: -10.6% (active)
growth [6]: 0.663% (active)
growth [7]: -2.99% (active)
growth [8]: -34.2% (active)
growth [9]: -79.9% (active)

O=C1Nc2cc(Cl)ccc2/C1=C/c1cccc(OCc2ccc(Br)cc2F)c1
growth [1]: 9.72% (active)
growth [2]: 10.5%
growth [3]: -64.4% (active)
growth [4]: 19.5%
growth [5]: 5.38% (active)
growth [6]: 1.63% (active)
growth [7]: 26%
growth [8]: 1.67% (active)
growth [9]: -9.05% (active)

CN1CCN(c2ccc(Nc3nc(NCCCNC(=O)C4CCCCC4)c4sccc4n3)cc2)CC1
growth [1]: 36.6%
growth [2]: 69.1%
growth [3]: 34%
growth [4]: 40%
growth [5]: 23.1%
growth [6]: 30.8%
growth [7]: 59.5%
growth [8]: 63.7%
growth [9]: 49.1%

O=C1Nc2ccc(Cl)cc2/C1=C/c1cccc(OCc2ccccn2)c1
growth [1]: -2.11% (active)
growth [2]: -7.83% (active)
growth [3]: -39.2% (active)
growth [4]: -38% (active)
growth [5]: -0.24% (active)
growth [6]: -98.3% (active)
growth [7]: -73.2% (active)
growth [8]: -32.3% (active)
growth [9]: -30% (active)

N#Cc1c(-c2ccc(F)cc2)nc(SCc2ccc([N+](=O)[O-])cc2)nc1N1CCOCC1
growth [1]: 55.5%
growth [2]: 58.5%
growth [3]: 84%
growth [4]: 80.5%
growth [5]: 58.5%
growth [6]: 64.4%
growth [7]: 90.7%
growth [8]: 84.9%
growth [9]: 50.6%

CCOC(=O)c1sc(N/N=C(\C)c2ccc3c(c2)Nc2ccccc2S3)nc1C
growth [1]: 8.5% (active)
growth [2]: 48.1%
growth [3]: 34.5%
growth [4]: 20.3%
growth [5]: -2.84% (active)
growth [6]: 23.4%
growth [7]: 3.51% (active)
growth [8]: 7.04% (active)
growth [9]: 8.47% (active)

O=C(Nc1cccc(C(F)(F)F)c1)c1cncc(C#Cc2cnc3ccc(N4CCOCC4)nn23)c1
growth [1]: 1.64% (active)
growth [2]: -37.5% (active)
growth [3]: 4.32% (active)
growth [4]: 2.23% (active)
growth [5]: -30% (active)
growth [6]: 0.369% (active)
growth [7]: -4.89% (active)
growth [8]: -24.1% (active)
growth [9]: -64.7% (active)

Reference: PubChem BioAssay (NCI)
